# According to PubChem BioAssay (NCI):
# Compounds without any hit were thinned out: in the full panel of roughly 83,000, 20% have a hit.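 Plates (96-well) were seeded with cells, treated with compound at one concentration, and incubated for 48 hours before percent growth was determined.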 A number with no mark means an inactive call. Active and inactive are the calls of the source. The calls were made as follows: active = growth percent below 10; inactive = the rest.
# What was measured:
# Test in all cases: NCI-60 one-dose screen, 48 h (100 = growth as untreated, 0 = no growth, -100 = all killed)
# Settings in all cases: 10 µM unless noted
# SK-MEL-2 melanoma = system: SK-MEL-2 melanoma
# EKVX NSCLC = system: EKVX NSCLC
# SN12C renal = system: SN12C renal
# UO-31 renal = system: UO-31 renal
# TK-10 renal = system: TK-10 renal
# ACHN renal = system: ACHN renal
# CAKI-1 renal = system: CAKI-1 renal
# A498 renal = system: A498 renal
# CCRF-CEM leukemia = system: CCRF-CEM leukemia
# MOLT-4 leukemia = system: MOLT-4 leukemia
# SR leukemia = system: SR leukemia
# RPMI-8226 leukemia = system: RPMI-8226 leukemia
# OVCAR-8 ovarian = system: OVCAR-8 ovarian
# OVCAR-5 ovarian = system: OVCAR-5 ovarian
# OVCAR-4 ovarian = system: OVCAR-4 ovarian
# SK-OV-3 ovarian = system: SK-OV-3 ovarian
# IGROV1 ovarian = system: IGROV1 ovarian
# OVCAR-3 ovarian = system: OVCAR-3 ovarian
# HS 578T breast = system: HS 578T breast
# NCI/ADR-RES ovarian = system: NCI/ADR-RES ovarian
SMILES,growth (SK-MEL-2 melanoma),growth (EKVX NSCLC),growth (SN12C renal),growth (UO-31 renal),growth (TK-10 renal),growth (ACHN renal),growth (CAKI-1 renal),growth (A498 renal),growth (CCRF-CEM leukemia),growth (MOLT-4 leukemia),growth (SR leukemia),growth (RPMI-8226 leukemia),growth (OVCAR-8 ovarian),growth (OVCAR-5 ovarian),growth (OVCAR-4 ovarian),growth (SK-OV-3 ovarian),growth (IGROV1 ovarian),growth (OVCAR-3 ovarian),growth (HS 578T breast),growth (NCI/ADR-RES ovarian)
CCN(CC)CCCC(C)Nc1ccnc2ccc(Oc3ccccc3)cc12 (stereo not drawn),112%,85.5%,79.1%,68.5%,93.5%,67.1%,79%,48.4%,72.5%,62.6%,14.6%,76.7%,76.7%,88.6%,66.6%,114%,77%,76.8%,82%,92.8%
COc1cc(-c2nc(-c3ccc(-c4nc5ccc(F)cc5[nH]4)cc3)no2)cc(OC)c1OC,55.6%,46.9%,66.1%,19.8%,93%,36.7%,47.3%,71.2%,8.61% (active),21.1%,32.5%,-15.3% (active),5.86% (active),72.9%,30.9%,85.5%,47.3%,36.6%,,13.3%
CN1C2CCC1/C(=C\c1ccc(F)cc1)C(=O)/C2=C/c1ccc(F)cc1,50%,60.4%,37.8%,49.7%,73.1%,55.5%,54.8%,73.3%,16.5%,9.91% (active),21.6%,11%,-19.8% (active),72.3%,39.1%,79.8%,61.9%,21%,75%,20.2%
CN(C)c1nc(-c2cccs2)n2nc(-c3ccc(Cl)cc3)cc2n1,67%,49.6%,44.9%,-63.9% (active),-23.1% (active),-21.1% (active),18.8%,-11.4% (active),73.8%,82.1%,58.7%,74.3%,11.8%,75.6%,-39.5% (active),-54.2% (active),11.9%,14.8%,-2.48% (active),38.3%
COc1cccc(-c2nc3sccn3c2-c2ccnc(NCCN3CCCNS3(=O)=O)n2)c1,86.3%,110%,60.8%,70.7%,115%,48.4%,44.6%,108%,68.1%,87.5%,59.5%,102%,83.8%,112%,81.5%,54.8%,75%,102%,105%,105%
CCOC(=O)C#Cc1c(C(=O)OCC)nnn1[C@@H]1O[C@H](COC(C)=O)[C@@H](OC(C)=O)[C@H]1OC(C)=O,95.8%,103%,88.5%,65%,62.3%,53.2%,4.56% (active),102%,48.3%,79.9%,22.8%,94.8%,94.1%,100%,104%,109%,91.5%,62.1%,96.2%,104%
Cc1ccccc1NC(=O)c1sc2nc3c(cc2c1N)C(=O)CCC3,58.6%,87.5%,64.5%,77.5%,81.2%,49.3%,55.4%,31.3%,30.3%,67.5%,34.4%,67.2%,78.6%,80.8%,67.6%,22.1%,77%,4.33% (active),,22.6%
Cc1ccc2c(C)c3c(ccc4ccccc43)c[n+]2c1,98.4%,44.1%,26.3%,45.9%,111%,91.7%,75.9%,89.7%,57.1%,61.3%,58.2%,47.8%,52.5%,90.3%,56.3%,83.8%,60.6%,53.2%,77.8%,95.9%
